This is an account of results in the supplement of paper PMC6555819.

The experiment concerns RARb:RXRa (NR concentration 270 nM, RXRa partner concentration 90 nM). The experiment in a line: PBM binding z-score (relative to random genomic background probes); higher = stronger binding; sequences stand for … in GC…GCGATTGACAGCGTAGAATGAAGG
The gist of the method:
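Ligand-free nuclear receptor dimers were bound for 1 h to custom Agilent 4×180K protein-binding microarrays. Detection used antibodies against each partner (one per run). Binding z-scores rest on regression-normalized fluorescence, with random background probes as the reference.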
The sequence ATCGCAAGGTCGACGAGGTGAGTATACACCGTTT returned a PBM binding z-score of 2.49.

As to GCTAGTTGGTCAGTAAAAGGTCACACCCCGGTCG, the PBM binding z-score came to 4.21.

ACTAGAAGGCCAAGTTTGGGTCACTCAAACAAAG gave a PBM binding z-score of 2.71.

The sequence TATACAGGGTCAAAGTCCAGAGTACGAATGTCGA came in with a PBM binding z-score of 4.42.

For GCTGCTAGGTCAGGTTGATCAGCTAACGGGTACG, the PBM binding z-score turned out to be 3.06.

Regarding TCATATGGGTAATACAGGTGAAAGTCGGCATCTA, the PBM binding z-score turned out to be 0.214.

On to ACTAGCAGGTCAAGTTTGGGTCACTCAAACAAAG, for which the PBM binding z-score turned out to be 4.61.

TCTATTAGTTGAAGGCCAACCGACGAGTCCGTTT yielded a PBM binding z-score of 1.02.

TTACCAAGGTGAAAGGTTGTTGATGCACGCCTTG: the PBM binding z-score stood at 1.63.

Regarding CGAACTCGGTCATCCAGGACAGTGAATACATTGA, the PBM binding z-score stood at 2.31.

On to TCATAGAGGTAAAAGGTGAAAGTCGGTGTGGTAA, for which the PBM binding z-score turned out to be 2.07.

Sequence TTACCAAGGTGAGCTGAGGTCGTTGAACCAACTC registered a PBM binding z-score of 1.79.

TAGCCTAGGTCATTGGGCCAGTATCGTACGCATC displayed a PBM binding z-score of 3.85.

AGAACTAGGGCAATGAGTTGATAGCACGGGTGGC had a PBM binding z-score of 1.31.

In turn, CCTACTGGACCATTCAGAGGTCATTGATCATATG gave a PBM binding z-score of 2.8.

For the sequence CGTCCAAGGTCAAAGGACAGTGAAGAGATGACGG, the PBM binding z-score was 5.21.

In turn, CGTCAAAGATCAACTAAGGTAACGTAAAGCACGC came in with a PBM binding z-score of 0.548.

The sequence TAGCCTAGGTCATGTGCCAGTATACCACGCGAAC had a PBM binding z-score of 3.74.

For TCATATAGGTAAACGCTAGGTGAAAGTCCGATCT, the PBM binding z-score was 0.474.

In turn, CCGACTGGGGCATAAGGATACCATAAGCCAGCCC yielded a PBM binding z-score of 0.0537.

With AATACAGGGTCATTGTAGGCCAGAGTACGCACAG, the PBM binding z-score stood at 4.19.

Consider ATAGAAAGGTCGAGGTGAGTATAGAGAAAGGGAA, for which the PBM binding z-score came to 4.

As to ATCTCTAGGTCAAGATAGTTCAGTGAATGCAAAT, the PBM binding z-score amounted to 4.26.

Take ATACCAAGGTGATCGTGAAGTCGTTGATACTAAC: the PBM binding z-score amounted to 0.582.

In the case of AACTCTAGGTAACCAAGTTCAGTGAATGCCGAAC, the PBM binding z-score amounted to 0.858.

CCTGCTAGGTCACGGTCAGCTAATCTACAGTATG showed a PBM binding z-score of 4.46.

On to ATATGTAGGTTATGGGTCATTCAGGTTGGTTCGC, for which the PBM binding z-score came out at 2.52.

Turning to TTATCAAGGTGAGCTGAGGTCGTTGATCCAACTC, the PBM binding z-score amounted to 1.85.

Turning to ATCTCTAGGTAAGGTTCAGTGAAAGATCGATAGA, the PBM binding z-score stood at 1.34.

As to TGAATGAGGTTAAAGATCTGGGAACGTGGCGTCG, the PBM binding z-score stood at 1.93.

CGTCAAAGTACAACTAAGGTAACGTAAAGCACGC: the PBM binding z-score was 1.34.

In the case of CAAACTAGGTCAGAACAGGACAGTGAAGGATGAT, the PBM binding z-score was 3.24.

GTACCAAGGTGAATAGGGCGTTGATGAGTAGGCG returned a PBM binding z-score of 1.5.

The sequence AGAATGATGTTATACGTAGATCAGGGAAGAAAGT yielded a PBM binding z-score of -0.18.

As to CCTCGGAGGGCAACAGGAGGTCAGAGCTGCCAGA, the PBM binding z-score came out at 3.71.

As to CCAGCCAGGTGAAAGGTAACTCAGTCTGGTACGC, the PBM binding z-score was found to be 0.935.

CTAGAAAGGTCGTGCTCAGGTGAGTATACCAAAC: the PBM binding z-score worked out at 3.63.

ATATGTAGGTTACATCCGGGTCATTCAGGCTATG displayed a PBM binding z-score of 2.23.

With CCTAGCAGGCCAATTTGGGTCACTCAAGGCTTGA, the PBM binding z-score is 1.29.

Regarding CCTGCTAGGTCATGGTCAGATAATCTACAGTATG, the PBM binding z-score worked out at 3.92.
